Assay [1] in a line: A CellTox Green Cytotoxicity Assay to monitor cytotoxicity in HepG2 cells - 0 hour (AID 1224882). Further: nearly all actives have a fitted effect of over 35% in size. A digest of the protocol: (§1)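 Fluorescent DNA-binding dye, 600 HepG2 cells/well, 5 h preincubation then compound in DMSO; same plates read at 0–40 h, 37 C.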
Assay [2] can be described thus: A CellTox Green Cytotoxicity Assay to monitor cytotoxicity in HEK293 cells - 8 hour (AID 1224884). Further: nearly all actives have a fitted effect of over 35% in size. A digest of the protocol: (§2)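 Homogeneous no-lysis format: HEK293 cell suspension mixed with CellTox Green reagent, seeded, incubated 5 h at 37 C/5% CO2, then dosed by pintool with compound in DMSO.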
Assay [3] in a line: qHTS RealTime-Glo MT Cell Viability Assay in HepG2 cells - 16 hour (AID 1224885). Further: nearly all actives have a fitted effect of over 50% in size. A digest of the protocol:
(§3)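 Luminescence read-out: viable HepG2 cells reduce a prosubstrate to a NanoLuc substrate, giving a signal proportional to live cell number. Reads taken at 0, 8, 16, 24, 32 and 40 h of compound exposure at 37 C.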

Assay [4] is described as follows: A CellTox Green Cytotoxicity Assay to monitor cytotoxicity in HEK293 cells - 16 hour (AID 1224888). Further: nearly all actives have a fitted effect of over 35% in size. The method in brief:
as §2

Assay [5] can be described thus: qHTS RealTime-Glo MT Cell Viability Assay in HepG2 cells - 0 hour (AID 1224889). Further: nearly all actives have a fitted effect of over 50% in size. Further: potency means the concentration at half of the fitted maximal effect. The method in brief:
as §3

A short description of assay [6]: A CellTox Green Cytotoxicity Assay to monitor cytotoxicity in HepG2 cells - 8 hour (AID 1224890). Further: nearly all actives have a fitted effect of over 45% in size. The method in brief:
as §1

Assay [7] is described as follows: qHTS assay to identify small molecule antagonists of the estrogen receptor alpha (ER-alpha) signaling pathway using the BG1 cell line in the presence of 0.1 nM 17-beta-estradiol - cell viability counter screen (AID 1259241). Further: nearly all actives have a fitted effect of over 40% in size. A digest of the protocol: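 Live-cell protease activity (CellTiter-Fluor fluorescence, 30 min) was read in the same wells after VM7Luc4E2 cells had been exposed to compounds with 0.1 nM 17beta-estradiol for 22 hr at 37C.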

A short description of assay [8]: A CellTox Green Cytotoxicity Assay to monitor cytotoxicity in HepG2 cells - 32 hour (AID 1224883). Further: nearly all actives have a fitted effect of over 50% in size. A digest of the protocol:
as §1

Assay [9] can be described thus: qHTS RealTime-Glo MT Cell Viability Assay in HEK293 cells - 24 hour (AID 1224886). Further: nearly all actives have a fitted effect of over 50% in size. Further: potency means the concentration at half of the fitted maximal effect. A digest of the protocol:
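Nonlytic real-time viability readout: viable cells convert prosubstrate to NanoLuc substrate, giving luminescence proportional to live cell number. HEK293, 600 cells/well, compound added after 5 h, continuous culture at 37 C.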

A short description of assay [10]: qHTS RealTime-Glo MT Cell Viability Assay in HEK293 cells - 8 hour (AID 1224887). The method in brief: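 Measured as luminescence from the same continuously cultured HEK293 wells at successive time points (0, 8, 16, 24, 32, 40 h) after compound addition. Reagent present from seeding; dosing at 5 h; incubation 37 C.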

Results filed as inconclusive are left out. The source made the active and inactive calls. The call rests on the fitted dose curve; in most records, active means well fitted curve in the direction sought with a large enough effect in the repeat runs; inconclusive means weak or mixed curves; inactive means no such curve, though single readings can be large; an effect the other way counts as inactive or inconclusive.

Take `CNP(=O)(OC)Oc1ccc(C(C)(C)C)cc1Cl` (stereo not given): the Potency entry in assay [1], in [2], in [3], in assay [4], in assay [5] and in assay [6] was “inactive” throughout. The Potency entry in assay [7] is “inactive”.
With `CC1(C)[C@H](C=C(Cl)Cl)[C@@H]1C(=O)O[C@@H](C#N)c1cccc(Oc2ccccc2)c1`, the Potency result in assay [8], in [2], in assay [3], in assay [9], in assay [10] and in assay [4] was “inactive” each time. Also, the Potency entry in [5], in [6] and in assay [7] was “inactive” throughout.
With `O=C1NCN(c2ccccc2)C12CCN(CCCOc1ccc(F)cc1)CC2`, the Potency entry in assay [1], in assay [2], in assay [3], in assay [10], in assay [4] and in assay [5] was “inactive” throughout. Further, the Potency entry in [6] and in [7] was “inactive” each time.
For `CCBr`, the Potency entry in assay [8], in assay [2], in assay [3], in [9], in assay [10] and in [4] was “inactive” in each case. In addition, the Potency entry in assay [5], in assay [6] and in assay [7] was “inactive” in each case.
As to `C/C(=C\c1ccccc1)[N+](=O)[O-]`, the Potency result in [1], in assay [2], in [4], in assay [5], in [6] and in [7] was “inactive” throughout.
Turning to `S=C=NCc1ccccc1`, the Potency result in [1], in [2], in [3], in [4], in assay [5] and in assay [6] was “inactive” each time. For the same molecule, the Potency entry in assay [7] is “inactive”. In addition, the Potency in assay [9] is 24.8 µM (active).
Consider `O=C(NC(=O)c1c(F)cccc1F)Nc1cc(Cl)c(Oc2ncc(C(F)(F)F)cc2Cl)c(Cl)c1`, for which the Potency result in assay [1], in assay [8], in assay [2], in assay [10], in [4] and in assay [5] was “inactive” in each case. In [7], the Potency entry is “inactive”.
Consider `COC(N)=O`, for which the Potency entry in assay [8], in [2], in assay [3], in assay [9], in assay [10] and in [4] was “inactive” each time. Moreover, the Potency entry in assay [5], in [6] and in [7] was “inactive” each time.
Turning to `O=[N+]([O-])C(Br)(CO)CO`, the Potency entry in assay [1], in assay [2], in assay [4], in assay [5] and in assay [7] was “inactive” each time.
`C[C@H]1CNCCc2ccc(Cl)cc21`: the Potency result in assay [8], in [2], in assay [3], in assay [9], in [10] and in [4] was “inactive” throughout. Besides, the Potency entry in [5], in [6] and in assay [7] was “inactive” throughout.
As to `CCC(Br)(CC)C(=O)NC(N)=O`, the Potency entry in [8], in assay [2], in assay [3], in assay [9], in [10] and in [4] was “inactive” throughout. In addition, the Potency entry in assay [5], in [6] and in assay [7] was “inactive” each time.
Turning to `CC(=O)NC1CCSC1=O` (stereo not given), the Potency entry in assay [8], in assay [2], in assay [3], in assay [9], in [10] and in assay [4] was “inactive” throughout. Also, the Potency entry in assay [5] and in [7] was “inactive” throughout.
Consider `O=Cc1ccc2c(c1)OCO2`, for which the Potency result in [8], in assay [2], in assay [3], in assay [9], in [10] and in assay [5] was “inactive” throughout. The Potency result in [6] and in [7] was “inactive” in each case.
In the case of `Cn1sc(Cl)cc1=O`, the Potency result in [8], in assay [2], in assay [3], in [9], in assay [4] and in assay [5] was “inactive” throughout. The Potency result in [6] and in assay [7] was “inactive” each time.
For `C=CC(=O)OC(C)(C)C`, the Potency entry in assay [8], in assay [2], in [3], in assay [9], in [10] and in [5] was “inactive” each time. In addition, the Potency result in assay [6] and in assay [7] was “inactive” throughout.
Take `COc1ccc(-c2ccccc2)cc1NNC(=O)OC(C)C`: the Potency result in assay [8], in assay [2], in assay [4], in assay [5] and in [7] was “inactive” in each case. Further, the Potency in [9] is 51 µM (active).
As for `COP(=O)(OC)O/C(=C/Cl)c1cc(Cl)c(Cl)cc1Cl`, the Potency result in assay [2], in assay [3], in [5], in [6] and in assay [7] was “inactive” throughout.
With `COP(=S)(Oc1cc(Cl)c(Br)cc1Cl)c1ccccc1` (stereo not given), the Potency result in assay [2], in assay [3], in [4] and in assay [7] was “inactive” throughout.
As to `C=CC(=O)NCNC(=O)C=C`, the Potency entry in assay [8], in assay [2], in [3], in [9], in assay [10] and in assay [4] was “inactive” each time. For the same molecule, the Potency entry in assay [5] and in [7] was “inactive” in each case.
Regarding `COC(=O)C(Cl)C(=O)OC`, the Potency result in [8], in assay [2], in [3], in [9], in [10] and in assay [5] was “inactive” in each case. The Potency entry in [6] and in assay [7] was “inactive” each time.
Take `CCCCCCCCCCOC(=O)c1ccccc1C(=O)OCCCCCCCCCC`: the Potency result in [8], in assay [2], in assay [3], in assay [9], in assay [4] and in assay [5] was “inactive” in each case. Moreover, the Potency entry in [6] and in assay [7] was “inactive” in each case.
Regarding `CC(C)(Cl)[N+](=O)[O-]`, the Potency entry in assay [8], in [2], in assay [3], in assay [9], in assay [10] and in assay [4] was “inactive” each time. The Potency entry in [7] was “inactive”. Further, the Potency in [5] is 6.19 µM (active).

For the origin of these results see PubChem BioAssay (Tox21).
